Screening results deposited in PubChem BioAssay by Broad Institute.
This is one part of a sample in which hits are shown more often than they occur.
CD40 NFkB inh: inhibitors of CD40-induced NF-kB signaling, primary screen, BL2 cells, luciferase reporter, single point; CD40L-induced, 4 h; inhibition, % at 10 µM; hit rate 0.94% among 83,000; AID 1053188, 2014;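 active = mean inhibition of at least 50% with a set share of replicates also reaching that level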
A number is an active result; i = inactive; ! = not confirmed by another sample; [ ] = remark or other dose.

SMILES	CD40 NFkB inh
CC(=O)Nc1cc(-c2cccc(C(=O)N(C)C)c2)cn2c(-c3ccccc3)cnc12	i
CNC[C@H]1Oc2c(NC(=O)NC(C)C)cccc2C(=O)N(C)C[C@H]1C	i
Clc1ccc(-c2cnc3n2CCCCC3)cc1	i
COc1ccc(C(=O)/C=C/C(=O)N(CC(=O)NC2CCCCC2)Cc2ccccc2)c(O)c1	104.7
C(=Cc1c[nH]c2ccccc12)c1nccc2ccccc12	62
O=C(Nc1cc(F)ccc1F)N[C@@H]1CC[C@H](CCn2cc(C3CCCCC3)nn2)O[C@@H]1CO	i
CO[C@@H](CN(C)S(=O)(=O)c1ccc(F)cc1)[C@H](C)CN(C(=O)Nc1ccccc1F)[C@H](C)CO	i
COc1ccc(S(=O)(=O)N(C)C[C@@H]2OCCCC[C@@H](C)Oc3ccc(NS(=O)(=O)c4ccc(Cl)cc4)cc3C(=O)N([C@@H](C)CO)C[C@H]2C)cc1	i
O=C(C1COc2ccccc2O1)N1CCN(c2nc3ccc([N+](=O)[O-])cc3s2)CC1 (stereo not given)	i
c1ccc(CCNc2nc(-c3ccccn3)nc3ccccc23)cc1	43
COc1ccc(S(=O)(=O)Nc2ccc3c(c2)C(=O)N([C@H](C)CO)C[C@@H](C)[C@H](CN(C)Cc2ccc(C(F)(F)F)cc2)OCCCC[C@H](C)O3)cc1	i
O=c1[nH]c(CSc2ccccn2)nc2ccccc12	i
CCCN1[C@@H]2c3ccc(/C=C/c4ccccc4)c(=O)n3C[C@H]1[C@H](CO)[C@H]2C(=O)NCC1CC1	i
C[C@H]1CCCCO[C@H](CN(C)C(=O)Nc2ccc(C(F)(F)F)cc2)[C@@H](C)CN([C@@H](C)CO)C(=O)c2cc(NC(=O)Nc3ccc4c(c3)OCO4)ccc2O1	i
COc1ccc(-c2ccccc2[C@H]2[C@@H](C#N)N(C(=O)C3CCCCC3)[C@H]2CO)cc1	i
CC(C)NC(=O)Nc1ccc2c(c1)CC(=O)N(C)C[C@H](C)[C@@H](CN(C)C(=O)OC(C)(C)C)O2	i
COc1cccc(C#Cc2ccc([C@H]3[C@H]4CN(C(=O)Cc5cccnc5)CC(=O)N4[C@H]3CO)cc2)c1	i
O=C(c1cccs1)N1CCN(c2nc3ccccc3s2)CC1	i
O=C(C1CCCC1)N1C[C@H]2[C@@H](c3ccccc31)[C@@H](CO)N2C(=O)Cc1ccccn1	i
COCC(=O)N(C[C@H]1N[C@@H](CO)[C@@H]1c1ccc(C2=CCCC2)cc1)C(C)C	i
N=c1cc(C2(O)CCCCC2)n2c(nc3ccccc32)s1	66
N#C[C@@H]1[C@@H](c2ccccc2-c2ccccc2F)[C@H](CO)N1C(=O)C1CCOCC1	i
CC(C)NC(=O)Nc1cccc2c1O[C@H](CN(C)C(=O)NC(C)C)[C@H](C)CN(C)C2=O	i
CS(=O)(=O)c1ccc(Cl)c(C(=O)OCC(=O)NC2CCCCCCC2)c1	i
COc1ccccc1CN(C)C[C@@H]1OCc2ccccc2-c2ccccc2C(=O)N([C@H](C)CO)C[C@@H]1C	i
SMILES	CD40 NFkB inh
CC(NCC(O)COCCC12CC3CC(CC(C3)C1)C2)c1ccccc1 (stereo not given)	86
O=C(NCCc1ccncc1)[C@@H]1[C@@H](CO)[C@@H]2Cn3c(ccc(-c4ccncc4)c3=O)[C@@H]2N1C(=O)C1CC1	i
O=C(NC1CCC1)[C@H]1[C@H](CO)[C@H]2Cn3c(ccc(C4=CCCC4)c3=O)[C@H]2N1C(=O)C1CCCC1	i
O=C(O)CCSc1nc2ccccc2s1	i
c1ccc(OCCNc2ccn3nc(-c4ccccc4)cc3n2)cc1	i
C[C@@H]1CCCCO[C@H](CN(C)Cc2ccc(C(F)(F)F)cc2)[C@H](C)CN([C@@H](C)CO)C(=O)c2cc(NS(=O)(=O)c3ccc(Cl)cc3)ccc2O1	i
COc1ccccc1C(=O)NC1=NCCS1	i
CCCC(NS(=O)(=O)c1ccc(C)cc1)C(=O)O (stereo not given)	i
COc1cccc(-c2ccc(C3[C@@H]4CN(C(=O)C5CC5)C[C@H]3N4)cc2)c1 (stereo not given in full)	63!
COc1ccc(NC(=O)Nc2ccc3c(c2)C(=O)N([C@H](C)CO)C[C@H](C)[C@H](CN(C)Cc2ccc(C(F)(F)F)cc2)OCCCC[C@@H](C)O3)cc1	i
C[C@@H]1CN([C@@H](C)CO)C(=O)c2cc(NC(=O)Nc3ccc(C(F)(F)F)cc3)ccc2O[C@@H](C)CCCCO[C@H]1CN(C)CC1CCCCC1	i
O=C(c1ccc(-c2ccc([N+](=O)[O-])cc2)o1)N1CCCC(C(F)(F)F)C1 (stereo not given)	61
N#C[C@H]1[C@@H](c2ccc(C3=CCCCC3)cc2)[C@H](CO)N1C(=O)NC1CCCCC1	i
Cc1occc1-c1nc(-c2ccccn2)no1	i
Cc1cccc(-n2nnnc2SCC(=O)NC2CCCC2)c1	i
